Measured values as given in PubChem BioAssay (NCI).
The panel holds about 83,000 compounds, 20% with a hit somewhere; the sample as a whole holds those more often.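 96-well plates, one dose, 48 hours. Percent growth reported; active if below 10.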 Active and inactive are the calls of the source.

System: RXF 393 renal
Test: NCI-60 one-dose screen, 48 h (100 = growth as untreated, 0 = no growth, -100 = all killed)
Conditions: 10 µM unless noted

| SMILES | growth |
| --- | --- |
| COc1cc2cc(Oc3ccc(NC(=O)Nc4ccc(Cl)c(C(F)(F)F)c4)cc3)c(C)nc2cc1OCCN1CCCCC1 | 44.2% (inactive) |
| CN1CCN(c2ccc3nc(-c4ccc5nc(-c6ccc(C(F)(F)F)cc6)[nH]c5c4)[nH]c3c2)CC1 | -14.3% (active) |
| Cc1c(C(=O)Nc2nc(-c3ccccc3)cs2)nnn1-c1ccccc1Br | 76.4% [50 µM] (inactive) |
| Clc1ccc(Nc2nc(Nc3ccccc3)nc(Nc3ccc(-c4cc(-c5ccc(Cl)cc5)on4)cc3)n2)cc1 | 74.6% (inactive) |
| C=C1CC[C@@H]2[C@@](C)(CCC[C@]2(C)C(=O)O)[C@@H]1CC[C@H](CO)CCO | 118% (inactive) |
| COC(=O)CCC(=O)c1ccccc1 | 139% (inactive) |
| COc1ncnc2c1ncn2C/C(Br)=C(\Br)CCl | 70.1% (inactive) |
| CN1CCC(OC2c3ccccc3CCc3ccccc32)CC1 | 89.2% (inactive) |
| O=[N+]([O-])c1ccc(C=C2C(Cl)=C(Cl)C(Cl)=C2Cl)cc1 | 0.914% (active) |
| COc1ccc(OC)c(/C=C2\Oc3cc(O)ccc3C2=O)c1 | 80.5% (inactive) |
| COC(=O)[C@@]12CC[C@@H](C)[C@]3(C[C@@H](c4ccoc4)OC3=O)[C@H]1CC[C@@H]1O[C@@]12C | 118% (inactive) |
| COc1ccc(-c2nc3sc(C)cn3c2/C=C/C(=O)c2cc(OC)c(OC)c(OC)c2)cc1 | 84.5% (inactive) |
| C=CC(=O)N1CC2(CC(n3nc(-c4ccc(Oc5ccccc5)cc4)c4c(N)ncnc43)C2)C1 | -19.4% (active) |
| Cc1cc(=O)c2c(C)ccc(C)c2[nH]1 | 90.7% (inactive) |
| O=C1CN2CCC1C/C2=C\c1ccnc2c(Cl)cccc12 (stereo not drawn) | 107% (inactive) |
| O=C1c2ccccc2-c2nnc(-c3ccc(Br)cc3)cc21 | 33.7% (inactive) |
| COc1ccc(-c2nn(-c3ccc(NC(=O)c4ccc(Cl)c(Cl)c4)cc3)cc2-c2ccncc2)cc1Cl | -82.1% (active) |
| O=c1oc2ccccc2cc1-c1csc(N=Nc2c(O)[nH]c3ccc(Cl)cc23)n1 | 129% (inactive) |
| COc1cc2nc(N3CCC[C@H](NC4=CC(=O)c5ccccc5C4=O)C3)nc(N)c2cc1OC | -76.7% (active) |

| SMILES | growth |
| --- | --- |
| O=C1C(N2CCOCC2)=Cc2cccc3cccc1c23 | 99.3% (inactive) |
| CCOC(=O)c1c(-c2cc(OC)c(OC)c(OC)c2)csc1N | 93.2% (inactive) |
| N#Cc1c(-c2cccc(F)c2)cc(-c2ccc(Br)s2)[nH]c1=O | 87.3% (inactive) |
| COc1ccc(NC(=O)c2ccc3c(c2)nc(-c2ccc(Cl)cc2)n3-c2cc(C(C)(C)C)[nH]n2)cc1 | 79.1% (inactive) |
| Oc1cccc(Nc2nc(-c3ccccn3)cs2)c1 | 113% (inactive) |
| O=S(=O)(/N=C1C=C/C(=N\S(=O)(=O)c2ccccc2)c2ccccc2\1)c1ccccc1 | 107% (inactive) |
| O=C(COc1cccc(/C=C2\COc3ccccc3C2=O)c1)c1ccccc1 | 69.5% (inactive) |
| Cc1ccc(S(=O)(=O)N2CCc3ccc(O)c4c3C2Cc2cc(Cl)ccc2-4)cc1 (stereo not drawn) | 71% (inactive) |
| COc1ccc(OC)c(C2C(C#N)=C(N)Oc3cc(O)ccc32)c1 (stereo not drawn) | 92.1% (inactive) |
| CC(=O)N(CC(O)CO)c1c(I)c(C(=O)NCCO)c(I)c(C(=O)NCC(O)CO)c1I (stereo not drawn) | 103% (inactive) |
| N#CC1=C(N)Oc2cc(N)ccc2C1c1ccc(F)cc1 (stereo not drawn) | 74.9% (inactive) |
| CCN(CC)CCCNc1ccc(C)c2sc3ccccc3c(=O)c12 | 1.02% (active) |
| COc1ccc(/C=C2\Oc3cc(C)c(Cl)cc3C2=O)cc1OC | 111% (inactive) |
| Cc1nc2ccc(Cl)cc2n1C | 101% (inactive) |
| COc1ccc(/C=N/NC(=O)c2cnn(CC(O)Cc3ccccc3)c2N)cc1OC1CCCC1 (stereo not drawn) | 85.8% (inactive) |
| COc1ccc(-c2csc3c2-n2cccc2C3=O)cc1O | 31.3% (inactive) |
| COc1cc(C(F)(F)F)ccc1-c1cc(-c2ccc(F)cc2)n[nH]1 | 92.4% (inactive) |
| C[C@@H](Oc1cc(-c2cnn(C3CC4(CCNCC4)C3)c2)cnc1N)c1c(F)ccc(Cl)c1Cl | -31.5% (active) |
| CC(C)NCC(O)COc1ccc(CCOCC2CC2)cc1 (stereo not drawn) | 97.1% (inactive) |
